The results in this text go back to PubChem BioAssay (NCI).

A short description of experiment [1]: NCI Yeast Anticancer Drug Screen. Data for the rad50 strain (AID 155).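 Also: 0% = growth of vehicle-only cultures of the same strain.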 The note with it: S. cerevisiae rad50 strain growth inhibition, hits give high values. In a few lines:
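A DNA repair-deficient yeast mutant serves as the test organism; compound-induced growth inhibition is calculated against vehicle-treated cells.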

Experiment [2] in a line: NCI Yeast Anticancer Drug Screen. Data for the mec2-1 strain (AID 157). The conditions noted are these: S. cerevisiae mec2-1 strain, hits give high values. In outline:
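Compounds were applied to mec2-1 yeast cells. Their growth was then compared with that of vehicle-treated cultures to give growth inhibition.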

The nature of experiment [3]: NCI Yeast Anticancer Drug Screen. Data for the sgs1 mgt1 strain (AID 161).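 Also: 0% = growth of cultures given vehicle only.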 The note with it: S. cerevisiae sgs1 mgt1 strain, hits give high values. In outline: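 Percent growth inhibition was derived by comparing compound-exposed mutant yeast with vehicle-exposed cultures. The strain carries alterations in DNA damage repair.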
Experiment [4] can be described thus: NCI Yeast Anticancer Drug Screen. Data for the cln2 rad14 strain (AID 165).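 Also: 0% = growth equal to vehicle treated cultures.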 The conditions noted are these: S. cerevisiae cln2 rad14 strain, hits give high values. In a few lines:
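Strain: cln2 rad14 yeast, altered in cell cycle control and DNA damage repair. Read-out: growth inhibition vs vehicle.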

The nature of experiment [5]: NCI Yeast Anticancer Drug Screen. Data for the bub3 strain (AID 167). The conditions noted are these: S. cerevisiae bub3 mutant strain, hits give high values. In outline:
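Inhibition values come from growth of compound-treated mutant yeast normalised to vehicle-treated controls.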

Experiment [6] is described as follows: NCI Yeast Anticancer Drug Screen. Data for the mlh1 rad18 strain (AID 175). The note with it: S. cerevisiae mlh1 rad18 strain growth inhibition, hits give high values. In a few lines:
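A repair-deficient yeast strain is exposed to test compound, and growth is scored relative to vehicle-treated controls.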

The mark [7] stands for this setting: at 5.0 µM (retest, dose inferred, filed as 0.5).
Setting [8] is: at 50.0 µM (retest, dose inferred, filed as 5.0).

Structures are written as SMILES. This is part of a sample that, as a whole, favours compounds with a hit. Of some 79,000 tested, about 15% had one in any assay. A number with no mark means an inactive call. The source made the active and inactive calls. Rule as the data show it: active = growth inhibition above about 70%; inactive = the rest.

For `O=C1C2=C(CCCC2)C(=O)C(Cl)C1Cl` (configuration not stated), the growth inhibition in experiment [1] (setting [7]) is 36%; in experiment [1] (setting [8]), 98% (active); in experiment [1] (at 50.0 µM) it was 97.8% (active); in experiment [2] (setting [7]) it was 32%; in experiment [2] (setting [8]) it was 99% (active); in experiment [2] (at 50.0 µM), 99.3% (active). Also, the growth inhibition is 24% in experiment [3] (setting [7]); 99% (active) in experiment [3] (setting [8]); 99.5% (active) in experiment [3] (at 50.0 µM); 9% in experiment [4] (setting [7]); 99% (active) in experiment [4] (setting [8]); 99.1% (active) in experiment [4] (at 50.0 µM). The growth inhibition in experiment [5] (setting [7]) is 56%; in experiment [5] (setting [8]), 99% (active); in experiment [5] (at 50.0 µM), 99.5% (active); in experiment [6] (setting [7]), 62%; in experiment [6] (setting [8]), 99% (active); in experiment [6] (at 50.0 µM), 99.5% (active).
Consider `CCCCCCCCCCCCCCCCCC(=O)OCCOCCO`, for which the growth inhibition in experiment [1] (setting [7]) is -12%; in experiment [1] (setting [8]), -16%; in experiment [1] (at 50.0 µM), -2.4%; in experiment [2] (setting [7]), -22%; in experiment [2] (setting [8]) it was -46%; in experiment [2] (at 50.0 µM), -0.25%. Also, the growth inhibition was -10% in experiment [3] (setting [7]); -23% in experiment [3] (setting [8]); -2.7% in experiment [3] (at 50.0 µM); -33% in experiment [4] (setting [7]); -21% in experiment [4] (setting [8]); 60.8% in experiment [4] (at 50.0 µM). For the same molecule, the growth inhibition in experiment [5] (setting [7]) was -27%; in experiment [5] (setting [8]), -24%; in experiment [5] (at 50.0 µM) it was -13.3%; in experiment [6] (setting [7]) it was -28%; in experiment [6] (setting [8]), -25%; in experiment [6] (at 50.0 µM), -21.6%.
For `COC(=O)c1n[nH]c(C(C)C)c1N=NN(C)C`, the growth inhibition was 29% in experiment [1] (setting [7]); 95% (active) in experiment [1] (setting [8]); 98.9% (active) in experiment [1] (at 50.0 µM); -35% in experiment [2] (setting [7]); 97% (active) in experiment [2] (setting [8]); 99.1% (active) in experiment [2] (at 50.0 µM). Moreover, the growth inhibition in experiment [3] (setting [7]) was -27%; in experiment [3] (setting [8]) it was 96% (active); in experiment [3] (at 50.0 µM), 99% (active); in experiment [4] (setting [7]), -11%; in experiment [4] (setting [8]), 98% (active); in experiment [4] (at 50.0 µM), 99% (active). In addition, the growth inhibition is -38% in experiment [5] (setting [7]); 96% (active) in experiment [5] (setting [8]); 98.3% (active) in experiment [5] (at 50.0 µM); -77% in experiment [6] (setting [7]); 96% (active) in experiment [6] (setting [8]); 99.2% (active) in experiment [6] (at 50.0 µM).
With `Cc1ccc(C2=C(C#N)C(c3ccccc3)C(C#N)=C(N)O2)cc1` (configuration not stated), the growth inhibition is 57% in experiment [1] (setting [7]); 95% (active) in experiment [1] (setting [8]); 97.5% (active) in experiment [1] (at 50.0 µM); 53% in experiment [2] (setting [7]); 99% (active) in experiment [2] (setting [8]); 98.5% (active) in experiment [2] (at 50.0 µM). The growth inhibition in experiment [3] (setting [7]) was 71% (active); in experiment [3] (setting [8]) it was 98% (active); in experiment [3] (at 50.0 µM), 97.8% (active); in experiment [4] (setting [7]) it was 35%; in experiment [4] (setting [8]) it was 99% (active); in experiment [4] (at 50.0 µM), 98.9% (active). Further, the growth inhibition was 48% in experiment [5] (setting [7]); 98% (active) in experiment [5] (setting [8]); 97.9% (active) in experiment [5] (at 50.0 µM); 59% in experiment [6] (setting [7]); 98% (active) in experiment [6] (setting [8]); 98.5% (active) in experiment [6] (at 50.0 µM).
As to `CCCNC(=O)c1ccccc1`, the growth inhibition in experiment [1] (setting [7]) is -1%; in experiment [1] (setting [8]), -5%; in experiment [1] (at 50.0 µM) it was 4%; in experiment [2] (setting [7]), 2%; in experiment [2] (setting [8]), -2%; in experiment [2] (at 50.0 µM) it was 13.2%. Moreover, the growth inhibition in experiment [3] (setting [7]) is 1%; in experiment [3] (setting [8]) it was -5%; in experiment [3] (at 50.0 µM), 2.85%; in experiment [4] (setting [7]), -6%; in experiment [4] (setting [8]), -2%; in experiment [4] (at 50.0 µM), 70.8% (active). The growth inhibition was -5% in experiment [5] (setting [7]); -9% in experiment [5] (setting [8]); 22.7% in experiment [5] (at 50.0 µM); -2% in experiment [6] (setting [7]); -5% in experiment [6] (setting [8]); 7.6% in experiment [6] (at 50.0 µM).
With `Cc1cc2oc3c(ccc(=O)n3C)c(=O)c2c(C)c1Cl`, the growth inhibition was 9% in experiment [1] (setting [7]); 38% in experiment [1] (setting [8]); 53.7% in experiment [1] (at 50.0 µM); 10% in experiment [2] (setting [7]); 23% in experiment [2] (setting [8]); 29.4% in experiment [2] (at 50.0 µM). The growth inhibition in experiment [3] (setting [7]) is 22%; in experiment [3] (setting [8]), 21%; in experiment [3] (at 50.0 µM), 54.8%; in experiment [4] (setting [7]) it was 20%; in experiment [4] (setting [8]), 13%; in experiment [4] (at 50.0 µM), 25.9%. Besides, the growth inhibition is 18% in experiment [5] (setting [7]); 10% in experiment [5] (setting [8]); 30.2% in experiment [5] (at 50.0 µM); 11% in experiment [6] (setting [7]); 48% in experiment [6] (setting [8]); 17.9% in experiment [6] (at 50.0 µM).
For the molecule `CCCCC(C)(C)OC(=O)Nc1ccc(Br)cc1`, the growth inhibition in experiment [1] (setting [7]) is 0%; in experiment [1] (setting [8]), 95% (active); in experiment [1] (at 50.0 µM) it was 96.3% (active); in experiment [2] (setting [7]) it was -14%; in experiment [2] (setting [8]) it was 94% (active); in experiment [2] (at 50.0 µM), 86.2% (active). In addition, the growth inhibition in experiment [3] (setting [7]) is -8%; in experiment [3] (setting [8]), 95% (active); in experiment [3] (at 50.0 µM), 97.8% (active); in experiment [4] (setting [7]), 43%; in experiment [4] (setting [8]), 96% (active); in experiment [4] (at 50.0 µM), 84.2% (active). In addition, the growth inhibition was -8% in experiment [5] (setting [7]); 93% (active) in experiment [5] (setting [8]); 35.5% in experiment [5] (at 50.0 µM); -2% in experiment [6] (setting [7]); 96% (active) in experiment [6] (setting [8]); 97.4% (active) in experiment [6] (at 50.0 µM).
As to `O=C(CC1(O)CCCCC1)OC1CCCC1`, the growth inhibition is -1% in experiment [1] (setting [7]); 0% in experiment [1] (setting [8]); 58.3% in experiment [1] (at 50.0 µM); -1% in experiment [2] (setting [7]); -11% in experiment [2] (setting [8]); -13.2% in experiment [2] (at 50.0 µM). Also, the growth inhibition in experiment [3] (setting [7]) is 1%; in experiment [3] (setting [8]), 0%; in experiment [3] (at 50.0 µM), 5.85%; in experiment [4] (setting [7]), -14%; in experiment [4] (setting [8]), 19%; in experiment [4] (at 50.0 µM), 62.8%. Also, the growth inhibition in experiment [5] (setting [7]) was 5%; in experiment [5] (setting [8]), -10%; in experiment [5] (at 50.0 µM) it was -58.9%; in experiment [6] (setting [7]) it was 7%; in experiment [6] (setting [8]), 10%; in experiment [6] (at 50.0 µM) it was 6.2%.
For the molecule `CN(C)C(=O)Nc1ccc(Cc2ccc(NC(=O)N(C)C)cc2)cc1`, the growth inhibition in experiment [1] (setting [7]) was -6%; in experiment [1] (setting [8]), -32%; in experiment [1] (at 50.0 µM), -3%; in experiment [2] (setting [7]), -29%; in experiment [2] (setting [8]), -32%; in experiment [2] (at 50.0 µM) it was -13.2%. Besides, the growth inhibition in experiment [3] (setting [7]) is -13%; in experiment [3] (setting [8]) it was -8%; in experiment [3] (at 50.0 µM), 27.6%; in experiment [4] (setting [7]), 5%; in experiment [4] (setting [8]), -4%; in experiment [4] (at 50.0 µM), 3.65%. Moreover, the growth inhibition in experiment [5] (setting [7]) was -19%; in experiment [5] (setting [8]), -20%; in experiment [5] (at 50.0 µM) it was 7.95%; in experiment [6] (setting [7]), -33%; in experiment [6] (setting [8]), -56%; in experiment [6] (at 50.0 µM), -0.15%.
